From PubChem
Vaccinia mCherry = vaccinia inhibition (mCherry reporter) | Vaccinia virus mCherry reporter infection, fluorescence | Potency, µM (series often up to 36.5 µM), most hits filed as inhibitors | actives 0.63% (n = 310,000) | AID 720579; calls by dose curve; tested in A549 cells; further: nearly all actives have a fitted effect of over 35% in size
HCMV antiviral = inhibitors of human cytomegalovirus. actives 4.5% (n = 410,000). HFF cells, HCMV-luciferase reporter, 72 h; active compounds read low. AID 1259415. activity change, negative = inhibition, % at 57.5 µM; in the data active means activity change below about -60%; inconclusive means no clear call, values can overlap the other calls; inactive means above about -39%
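Cell-based, HFFs, 1000 cells/well, 16 h 37C; cpds in DMSO + HCMV-luc, MOI 1 PFU/cell; 72 h 37C; OneGlo luminescence after 5 min RT; norm. to buffer vs Salinomycin 10uM.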
Tb PYK inh = T. brucei pyruvate kinase inhibition | Q57TT1 | Potency, µM (titrated, usually from 76.8 µM), most hits filed as inhibitors | TbPYK enzyme, Kinase-Glo Plus ATP luminescence, 45 min | actives 0.12% (n = 410,000); further: nearly all actives have a fitted effect of over 50% in size
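T. brucei PYK with substrate was exposed to pin-transferred compounds across a concentration series, then started with 130 uM ADP (final). After 45 min at room temperature, Kinase-Glo Plus luminescence was read, normalized and curve-fitted.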
LmPK inhibitor = LmPK (Leishmania mexicana) enzyme inhibition | purified LmPK, Kinase-Glo ATP luminescence, 1 h | Potency, µM (doses to about 57.5 µM), usual class: inhibitors | actives 0.37% (n = 290,000) | Q27686
Target sequence (Q27686 whole entry, looked up): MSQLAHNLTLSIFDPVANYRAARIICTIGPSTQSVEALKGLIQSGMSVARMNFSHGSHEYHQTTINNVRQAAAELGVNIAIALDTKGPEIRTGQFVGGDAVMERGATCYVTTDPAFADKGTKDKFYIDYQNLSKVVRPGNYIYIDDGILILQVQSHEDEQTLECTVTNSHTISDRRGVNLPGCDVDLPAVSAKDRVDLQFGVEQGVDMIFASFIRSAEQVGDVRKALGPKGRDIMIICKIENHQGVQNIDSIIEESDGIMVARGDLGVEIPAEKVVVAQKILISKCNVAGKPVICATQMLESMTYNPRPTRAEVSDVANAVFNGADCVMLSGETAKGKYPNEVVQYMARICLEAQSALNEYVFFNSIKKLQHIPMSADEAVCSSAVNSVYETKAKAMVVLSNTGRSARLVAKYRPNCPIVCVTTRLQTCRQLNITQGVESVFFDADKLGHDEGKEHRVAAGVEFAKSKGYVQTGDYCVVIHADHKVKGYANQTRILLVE
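Pyruvate kinase activity monitored as ATP production (luciferase luminescence). Conditions: 0.1 nM enzyme, 0.5 mM PEP, 0.1 mM ADP, 1 h, RT; normalized against uninhibited and no-enzyme wells.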
Vaccinia Venus = vaccinia inhibition (Venus reporter) | AID 720580 | Vaccinia virus Venus reporter expression, fluorescence | Potency, µM (series often up to 36.5 µM), actives largely listed as inhibitors | actives 0.46% (n = 330,000); calls by dose curve; tested in A549 cells; further: nearly all actives have a fitted effect of over 30% in size
Large screens that a line does not name were inactive; ! = not active in a repeat. An excerpt weighted towards active compounds, which were near 5% of everything screened. Unless noted, the call rests on the fitted dose curve; in most records, active means well fitted curve in the direction sought with a large enough effect; inconclusive means small, poorly fitted or top-dose-only effect, or another doubt; inactive means no such curve, though single readings can be large; an effect the other way counts as inactive or inconclusive.

COc1cccc(-c2cc(NC=O)c3ncc(-c4cc(OC)c(OC)c(OC)c4)n3c2)c1	Vaccinia mCherry inconclusive, HCMV antiviral -81.2, Vaccinia Venus inconclusive (no result: LmPK inhibitor)
CCn1c(SCC(=O)Nc2ccc(NC(=O)c3cccs3)cc2)nnc1-c1cccnc1	none (no result: Vaccinia mCherry)
CCN1/C(=C/c2ccc3ccccc3[n+]2CC)C=Cc2ccccc21	HCMV antiviral -104, Tb PYK inh 32µM, LmPK inhibitor 14µM (no result: Vaccinia mCherry)
O=C(CSc1oc(-c2ccco2)nc1S(=O)(=O)c1ccccc1)NCC1CCCO1 (stereo not given)	none (no result: Vaccinia mCherry)
CCN(C(=O)CSc1nnc(C2CC2)n1-c1ccccc1)C1CCS(=O)(=O)C1 (stereo not given)	none (no result: Vaccinia mCherry, LmPK inhibitor, Vaccinia Venus)
CC1=CC=CC2=NC(=O)CC(C)(C(=O)N(CC(=O)NC3CCCC3)c3ccc(F)cc3)N12 (stereo not given)	HCMV antiviral -82
CCN(CC)C(=S)NC(=O)Cc1ccccc1	none
N#CCC(=O)Nc1sc2c(c1C(N)=O)CCCC2	Vaccinia mCherry inconclusive, HCMV antiviral -62
COc1ccc(NC(=O)/C(C#N)=C/c2cc(C)n(-c3ccc(N4CCOCC4)c([N+](=O)[O-])c3)c2C)cc1	HCMV antiviral inconclusive
CN(Cc1ccccc1)C(=O)COC(=O)COc1ccc(C#N)cc1	none (no result: Vaccinia mCherry, Vaccinia Venus)
Nc1nc(NCC2CCCO2)nc(Nc2ccc(Cl)cc2)c1[N+](=O)[O-] (stereo not given)	HCMV antiviral -69
CCOCCCNC(=O)c1ccc(N(C)S(=O)(=O)c2ccc(OC)cc2)cc1	HCMV antiviral -103 (no result: Vaccinia mCherry, Vaccinia Venus)
CC(=O)OC(C)CS(=O)(=O)c1ccccc1 (stereo not given)	Vaccinia mCherry 7.9µM, Vaccinia Venus 7.9µM
CCc1ccc(-n2nc(CO)c(C(=O)NCc3ccccc3OC)n2)cc1	none (no result: LmPK inhibitor)
CC(=O)NCc1ccc(-c2csc(NC(=O)CCc3nc4ccccc4c(=O)[nH]3)n2)s1	none (no result: LmPK inhibitor)
O=C(c1ccc2c(=O)n3c(nc2c1)CCCCC3)N1CCN(C(c2ccccc2)c2ccccc2)CC1	HCMV antiviral -65.5 (no result: Vaccinia mCherry, Vaccinia Venus)
C=CCC[C@H](Cc1ccc(F)cc1)C(=O)OC[C@H](C)NC(=O)[C@H](CC=C)CC(=O)NCCO	HCMV antiviral -69 (no result: LmPK inhibitor)
C=CCC[C@H](Cc1ccc(F)cc1)C(=O)OC[C@@H](NC(=O)[C@@H](CC=C)CC(=O)N[C@@H](CO)Cc1ccccc1)C(C)(C)C	Vaccinia mCherry inconclusive, Vaccinia Venus 10µM (no result: LmPK inhibitor)
CC1CCN(CC(C)OC(=O)c2ccc3c(c2)OCCO3)CC1 (stereo not given)	none (no result: Vaccinia mCherry, Vaccinia Venus)
CCN(CC)Cc1c(O)ccc2occ(C(=O)c3ccccc3)c12	none (no result: Vaccinia mCherry, Vaccinia Venus)
CN(C)CCCNC(=O)c1ccc(-c2nc(-c3ccc(Cl)cc3)cs2)cc1	Vaccinia mCherry inconclusive, Vaccinia Venus 22µM
CC(C)c1nc(SCC(=O)N2CCCC2)c2ccccc2n1	HCMV antiviral -78 (no result: Vaccinia mCherry, Vaccinia Venus)
NC(=O)N=Nc1c(O)[nH]c2c(Br)cc(Br)cc12	none (no result: Vaccinia mCherry, HCMV antiviral, Tb PYK inh, Vaccinia Venus)
Cc1cccc(C)c1NC(=O)C1c2ccccc2OCC(=O)N1Cc1ccco1 (stereo not given)	none (no result: LmPK inhibitor)
CCOc1ccc(Oc2ccccc2NS(=O)(=O)c2ccc(CCC(=O)O)cc2)cc1	HCMV antiviral -64 (no result: Vaccinia mCherry, LmPK inhibitor, Vaccinia Venus)
C=CCC[C@H](Cc1ccc(F)cc1)C(=O)OC[C@@H](NC(=O)[C@@H](CC=C)CC(=O)N(CCO)Cc1ccccc1)C(C)(C)C	Vaccinia mCherry inconclusive, Vaccinia Venus 13µM (no result: LmPK inhibitor)
CCOC(=O)c1sc(NC(=O)c2c(-c3ccccc3)c(-c3ccccc3)nn(C)c2=O)nc1C	none (no result: LmPK inhibitor)
CN(Cc1ccccc1)c1nc(-c2ccc([N+](=O)[O-])cc2)nc2ccccc12	none
N#Cc1ccc(C(=O)Nc2cccc(NC(=O)c3ccco3)c2)c(F)c1	HCMV antiviral -74
O=C(CSc1nc(C2CCCCC2)nc2ccccc12)N1CCCC1	HCMV antiviral -101
O=C(Nc1ccc(F)c(F)c1)C1CCN(S(=O)(=O)c2cccc3nonc23)CC1	HCMV antiviral -77
Cc1cc(C)n(-c2nc3ccccc3nc2N2CCN(C(=O)c3ccc(F)cc3)CC2)n1	HCMV antiviral -79.5
Nn1cc(-c2ccccc2)nc1SCC(=O)Nc1ccc2c(c1)OCO2	HCMV antiviral -100
CCOc1cnn(-c2cc(Oc3ccc(C)cc3)ncn2)c(=O)c1Cl	none (no result: Vaccinia mCherry)
O=C(Nc1ccccc1)OC1CN=C(N[N+](=O)[O-])NC1 (stereo not given)	none
O=C(NC(=S)Nc1ccccc1N1CCN(C(=O)c2ccccc2)CC1)c1cccs1	none (no result: Vaccinia mCherry, Vaccinia Venus)
CC(=O)Nc1ccc(NC(=O)c2nc(S(=O)(=O)Cc3ccc(F)cc3)ncc2Cl)cc1	HCMV antiviral -99.8 (no result: LmPK inhibitor)
CC(=O)C1=C(S(=O)(=O)c2ccc(C)cc2)CS(=O)(=O)C1	HCMV antiviral -100.1, Tb PYK inh inconclusive
COc1ccc(C)cc1-n1nnnc1SCc1cc(=O)n2cc(C)ccc2n1	HCMV antiviral -71.9
CCCOc1ccccc1C(=O)Nc1nc2c(s1)CCCC2	HCMV antiviral -63.7 (no result: LmPK inhibitor)
Cc1cc(-c2ccccc2)nc(N/N=C/c2ccc(O)cc2)n1	Vaccinia mCherry 8.9µM (no result: LmPK inhibitor)
O=C(COc1cccc2cccnc12)Nc1ccccc1N1CCOCC1	none
COc1ccc(OC)c(C(=O)Cn2nnc3ccccc3c2=O)c1	none (no result: Vaccinia mCherry, Vaccinia Venus)
Cc1nnc(SCC(=O)N2CCCC(N3CCN(c4ccc(F)cc4)CC3)C2)o1 (stereo not given)	none
CC(=O)c1ccc(N2CCN(C(=O)CCCn3c(=O)[nH]c4ccc(Br)cc4c3=O)CC2)cc1	HCMV antiviral inconclusive (no result: Vaccinia mCherry, Vaccinia Venus)
Cc1ccccc1Nc1c(-c2ccccc2O)nc2sccn12	HCMV antiviral -64.4 (no result: LmPK inhibitor)
Cn1c(NC(=O)c2ccccc2Br)cc(=O)n(C)c1=O	HCMV antiviral inconclusive
COc1cccc(CNC(=O)[C@H]2CCCN2C(=O)[C@H]2CCCN2C(=O)c2ccc(OC(F)(F)F)cc2)c1	none (no result: Vaccinia mCherry, Tb PYK inh, LmPK inhibitor, Vaccinia Venus)
NC(=S)N/N=C/c1ccc(-n2nncc2-c2ccc(Cl)cc2)cc1	Vaccinia mCherry 0.794µM, Vaccinia Venus 1.12µM (no result: HCMV antiviral)
Cc1ccc(S(=O)(=O)CC(c2ccccc2)N2CCCCC2)cc1 (stereo not given)	HCMV antiviral inconclusive
Cc1cc(C(=O)COC(=O)Cc2n[nH]c(=O)c3ccccc23)c(C)n1-c1ccc2c(c1)OCCO2	Vaccinia mCherry inconclusive, HCMV antiviral -77.1, Vaccinia Venus inconclusive
Cc1cc2c(n1-c1ccc(C(=O)NCC(C)c3ccccc3)cc1)CCCC2 (stereo not given)	HCMV antiviral -61.0 (no result: LmPK inhibitor)
O=C(CN1C(=O)c2ccccc2S1(=O)=O)c1ccc2c(c1)OCCO2	HCMV antiviral -98.4 (no result: Vaccinia mCherry, Vaccinia Venus)
COC1=C(C)C(=O)C2=C(C1=O)C(CO)N1C(C#N)C3CC4C(C1C2N1CCOC41)N3C (stereo not given)	Vaccinia mCherry inconclusive, HCMV antiviral -99, Vaccinia Venus inconclusive (no result: LmPK inhibitor)
Cc1cc2c(n1-c1ccc(C(=O)NCCc3ccc(Cl)cc3)cc1)CCCC2	none (no result: LmPK inhibitor)
COc1cccc(N/C=C/C(=O)c2ccc(Br)cc2)c1	none (no result: LmPK inhibitor)
Cc1ccc2[nH]c(CN3CCC(CO)(CC4CCCCO4)CC3)c(C)c2c1 (stereo not given)	Vaccinia mCherry inconclusive, HCMV antiviral -69.9
COc1cc(Cl)c(C)cc1Nc1c2c(nc3ccccc13)CCC2	Vaccinia mCherry inconclusive, HCMV antiviral -100.7 (no result: LmPK inhibitor)
COc1ccc(OCC(=O)NCCS(=O)(=O)N2CCN(c3cccc(Cl)c3)CC2)cc1	none (no result: LmPK inhibitor)
